The list is not random: actives were taken first. Their share in the collection is about 6.6%.
KB-3-1 cytotox: KB-3-1 parental cell cytotoxicity; 1.4% of 400,000 active; KB-3-1 viability, CellTiter-Glo ATP luminescence, 72 h; AID 1347075; Potency, µM (doses to about 46.1 µM), hits mostly cytotoxic; also: % is scaled to controls: 0 for no effect and ±100 for the full control effect; nearly all actives have a fitted effect of over 60% in size
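Cells are dispensed, compounds pinned in, plates held at 37 °C for 72 h, then CellTiter-Glo is added and luminescence read after 10 minutes. Cell line: parental KB-3-1 in phenol-red-free DMEM, 10% FBS.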
HT1080 IDH1KD tx: HT-1080 IDH1 knockdown cell toxicity (counter line); HT-1080 IDH1 knockdown viability, ATP luminescence, 48 h; Potency, µM (titrated, usually from 46.1 µM), for inactives: top-dose activity, negative = toxicity, actives largely listed as cytotoxic; 2% of 360,000 active; AID 686971;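 also: 0% = DMSO wells and -100% = cell-free medium wells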
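HT-1080-IDH1KD cells (IDH1 knocked down), 750/well in RPMI with 5% FBS, treated with compound 48 h at 37 degrees C. Viability by CellTiter-Glo luminescence, normalised to DMSO and no-cell wells; concentration-response curves classed.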
KB-V1 cytotox: KB-V1 MDR subline cytotoxicity; KB-V1 MDR cells viability, CellTiter-Glo, 72 h; Potency, µM (doses to about 46.1 µM), most hits filed as cytotoxic; 3.4% of 400,000 active; AID 1347076; also: % is scaled to controls: 0 for no effect and ±100 for the full control effect; nearly all actives have a fitted effect of over 60% in size
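Compound-treated KB-V1 multidrug-resistant cells, 72 h, 37 degrees C; viability by CellTiter-Glo. Fitted qHTS curves give the values.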
HT1080-NT tox: kills 2HG-producing HT-1080-NT fibrosarcoma cells; HT-1080-NT fibrosarcoma viability, CellTiter-Glo ATP luminescence, 48 h; Potency, µM (top dose mostly 46.1 µM), without a hit: at the highest dose activity, negative = less viability, actives largely listed as cytotoxic; 1.6% of 360,000 active; AID 686970;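 also: NT is the 2HG producing partner of a matched IDH1 knockdown line; 0% = DMSO-treated cells and -100% = media-only wells without cells; nearly all actives have a fitted effect of over 55% in size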
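Viability by CellTiter-Glo luminescence after 48 h compound exposure at 37C of HT-1080-NT cells (750/well, RPMI, 5% FBS). % activity scaled between DMSO wells and medium-only wells, then curve-fitted and categorized by curve class.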
TGFb SMAD3 inh: TGF-b pathway inhibition; HepG2 CAGA-GFP TGF-b/SMAD3 reporter, GFP fluorescence, 18 h; TGF-beta stimulated, 500 pg/mL final; Potency, µM (doses to about 46.1 µM), for the others: top-dose activity, negative = inhibition, hits mostly inhibitors; 1.2% of 410,000 active; also: % is scaled to controls: 0 for no effect and ±100 for the full control effect; nearly all actives have a fitted effect of over 65% in size
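Inhibition was scored as loss of TGF-beta-induced (500 pg/mL final, 18 hours, 37 degrees C) GFP in HEPG2 cells carrying a CAGA-GFP reporter, in DMEM with 1% FBS. Well GFP was summed per cell; Activity was normalised to unstimulated and stimulated DMSO wells, then concentration-response fitting.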
HepG2 viability: counter-screen for TGF-b inhibitors: cytotoxicity in HepG2 cells; HepG2 CAGA-GFP viability, ATP luminescence, 18 h; Potency, µM (doses to about 46.1 µM), for the others: at the top dose activity change, negative = cytotoxicity, most hits filed as cytotoxic; 0.76% of 410,000 active
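CellTiter-Glo luminescence gave cytotoxicity after 18 hours at 37 degrees C. The cells were HepG2 CAGA-GFP in 1% FBS DMEM, stimulated with 500 pg/mL TGF-beta after compound addition. %Activity was normalised to no-cell wells (complete cell-killing) and DMSO (no toxicity), and curves were fitted and classified.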
Active calls of the source: *; ! = a repeat was not active. Calls follow the shape of the dose curve; as a rule, active = well fitted curve in the direction sought with a large enough effect; inconclusive = small, poorly fitted or top-dose-only effect, or another doubt; inactive = no such curve, though single readings can be large; an effect the other way counts as inactive or inconclusive. Potency is read from the fitted curve at half-maximal effect.

Screening O=C(Cn1c(=O)oc2cc(S(=O)(=O)N3CCCCCC3)ccc21)NCc1ccccc1Cl returned KB-3-1 cytotox inconclusive, KB-V1 cytotox inconclusive, TGFb SMAD3 inh inconclusive and HepG2 viability -43%.
CN(C)CCC=C1c2ccccc2CCc2ccccc21 was read as KB-3-1 cytotox inactive, HT1080 IDH1KD tx 23µM*, KB-V1 cytotox 21µM*, HT1080-NT tox inconclusive, TGFb SMAD3 inh 30% and HepG2 viability -26%.
For NC(Cc1ccc(C(F)(F)F)cc1)c1csc(Nc2nncc3ccccc23)n1 (stereo unspecified) the results were KB-3-1 cytotox inconclusive, HT1080 IDH1KD tx inconclusive, KB-V1 cytotox 16µM*, HT1080-NT tox inconclusive, TGFb SMAD3 inh inconclusive and HepG2 viability -79%.
FC(F)(F)c1ccc2c(c1)ncn2C1CCN(Cc2nnnn2C2CCCCC2)CC1 was read as KB-3-1 cytotox inconclusive, HT1080 IDH1KD tx -3%, KB-V1 cytotox 7.3µM*, HT1080-NT tox -7%, TGFb SMAD3 inh inconclusive and HepG2 viability -16%.
Cn1cc(C(=O)OCC(=O)Nc2ccccc2)c2ccccc21 was read as KB-3-1 cytotox inactive, HT1080 IDH1KD tx 20%, KB-V1 cytotox 21µM*, HT1080-NT tox 17%, TGFb SMAD3 inh 0% and HepG2 viability 8%.
Screening CCc1nc(SC)ncc1C(=O)Nc1ccc(Cl)cc1C(=O)c1ccccc1 returned KB-3-1 cytotox inactive, KB-V1 cytotox inactive, TGFb SMAD3 inh -24% and HepG2 viability -9%.
For Nc1nonc1-n1nnc(C(=O)N/N=C/c2ccc3c(c2)OCO3)c1CSc1ccccc1 the results were KB-3-1 cytotox inactive, HT1080 IDH1KD tx -3%, KB-V1 cytotox inconclusive, HT1080-NT tox 9%, TGFb SMAD3 inh 29% and HepG2 viability 10%.
Screening COc1cccc(CN2CCc3nc(N4CCN(c5ncccn5)CC4)ncc3C2)c1 returned KB-3-1 cytotox inconclusive, KB-V1 cytotox inactive, TGFb SMAD3 inh inconclusive and HepG2 viability -23%.
Screening Cc1cc(NC(=O)CSc2nc3c(c(=O)n2-c2ccc(Cl)cc2)SCC3)no1 returned KB-3-1 cytotox inactive, HT1080 IDH1KD tx -30%, KB-V1 cytotox inactive, HT1080-NT tox inconclusive, TGFb SMAD3 inh -4% and HepG2 viability 5%.
For COc1ccc(/C=C/C(=O)NC(=S)NCCc2ccc(OC)c(OC)c2)cc1 the results were KB-3-1 cytotox inactive, HT1080 IDH1KD tx 10µM*, KB-V1 cytotox inconclusive, HT1080-NT tox 11µM*, TGFb SMAD3 inh 5.6µM* and HepG2 viability 6.3µM*.
`COC1CC2C=C(C)C=CC=CC(=O)NC(c3ccccc3)CC=CCCC(O)CC(=O)C2=C1O` (stereo unspecified) gave KB-3-1 cytotox 5.8µM*, HT1080 IDH1KD tx 1.6µM*, KB-V1 cytotox 5.8µM*, HT1080-NT tox 1.8µM*, TGFb SMAD3 inh inconclusive and HepG2 viability -110%.
For C[N+]1=C(/C=C/Nc2ccccc2)C(C)(C)c2ccccc21 the results were KB-3-1 cytotox inconclusive, HT1080 IDH1KD tx -16%, KB-V1 cytotox 21µM*, HT1080-NT tox -11%, TGFb SMAD3 inh -6% and HepG2 viability -15%.
`CC(C)CCn1c(N)c(C(=O)NCc2cccs2)c2nc3ccccc3nc21` gave KB-3-1 cytotox inactive, HT1080 IDH1KD tx 2%, KB-V1 cytotox inactive, HT1080-NT tox 10%, TGFb SMAD3 inh -1% and HepG2 viability -1%.
Screening O=c1c2ccccc2[se]n1-c1ccccc1 returned KB-3-1 cytotox inconclusive, HT1080 IDH1KD tx inconclusive, KB-V1 cytotox inconclusive, HT1080-NT tox 23µM*, TGFb SMAD3 inh inconclusive and HepG2 viability -29%.
Screening COc1ccc2nc(NC(=O)c3nc(S(=O)(=O)Cc4cccc(C)c4)ncc3Cl)sc2c1 returned TGFb SMAD3 inh inconclusive and HepG2 viability -97%.
Screening O=C(Nc1cccc(C(F)(F)F)c1)OC1CN2CCC1CC2 (stereo unspecified) returned KB-3-1 cytotox inactive, HT1080 IDH1KD tx -12%, KB-V1 cytotox inactive, HT1080-NT tox -10%, TGFb SMAD3 inh 2% and HepG2 viability -16%.
For CC12CC[C@H]3[C@@H](CCC4(O)C[C@H](O)CCC34/C=N/NC(=O)c3ccccc3[N+](=O)[O-])C1(O)CCC2C1=CC(=O)OC1 (stereo partly specified) the results were KB-3-1 cytotox 9.2µM*, HT1080 IDH1KD tx inconclusive, KB-V1 cytotox inconclusive, HT1080-NT tox inconclusive, TGFb SMAD3 inh 0% and HepG2 viability -59%.
Screening CC(C)(C)c1ccc(OCC(=O)Nc2ccc(Cl)cc2C(=O)c2ccccc2)cc1 returned KB-3-1 cytotox inactive, KB-V1 cytotox inactive, TGFb SMAD3 inh -18% and HepG2 viability -17%.
For Cc1ccccc1Cn1cccc(C(=O)Nc2cc(Cl)ccc2C#N)c1=O the results were KB-3-1 cytotox inactive, KB-V1 cytotox inconclusive, TGFb SMAD3 inh -26% and HepG2 viability -24%.
Screening CCCCCCCCn1sccc1=O returned KB-3-1 cytotox inconclusive, HT1080 IDH1KD tx 8.2µM*, KB-V1 cytotox inactive, HT1080-NT tox 6.5µM*, TGFb SMAD3 inh 5.6µM* and HepG2 viability -97%.
`C[C@]12CC[C@H]3[C@@H](CCC4=CC(=O)CC[C@@H]43)[C@@H]1CC[C@@H]2O` gave KB-3-1 cytotox 10µM*, HT1080 IDH1KD tx -7%, KB-V1 cytotox 2.3µM*, HT1080-NT tox 14%, TGFb SMAD3 inh 4% and HepG2 viability -2%.
CS(=O)(=O)NCc1nnc2n1-c1ccc(Cl)cc1C(c1ccccc1)=NC2 was read as KB-3-1 cytotox inactive, HT1080 IDH1KD tx 25%, KB-V1 cytotox inactive, HT1080-NT tox 22%, TGFb SMAD3 inh 12% and HepG2 viability -3%.
CCN(C(=O)Cn1c(=O)oc2cc(Cl)ccc21)c1cccc(C(F)(F)F)c1 was read as KB-3-1 cytotox inactive, KB-V1 cytotox inconclusive, TGFb SMAD3 inh inconclusive and HepG2 viability -92%.
For Cc1cccc(N2C(=O)NC(=O)/C(=C\c3cccn3-c3ccc(Cl)cc3)C2=O)c1 the results were KB-3-1 cytotox inconclusive, HT1080 IDH1KD tx inconclusive, KB-V1 cytotox 18µM*, HT1080-NT tox inconclusive, TGFb SMAD3 inh inconclusive and HepG2 viability -18%.
Screening Fc1ccc(Cn2nnnc2CN2CCC(n3nnc4cc(C(F)(F)F)ccc43)CC2)cc1 returned KB-3-1 cytotox inactive, HT1080 IDH1KD tx -3%, KB-V1 cytotox inconclusive, HT1080-NT tox 10%, TGFb SMAD3 inh -27% and HepG2 viability -10%.

Screening data: PubChem BioAssay, National Center for Advancing Translational Sciences (NCATS)
